# Publication PMC7862700, “An all-to-all approach to the identification of sequence-specific readers for epigenetic DNA modifications on cytosine”
# Key:
# Experiment in all cases: DAPPL (digital affinity profiling via proximity ligation, sequencing); 10 mM Tris-HCl pH 7.5, 50 mM NaCl, 1 mM DTT, 4% glycerol, room temperature, 30 min; GST-TFs on glutathione beads, 16-mer random dsDNA library, 0.1% formaldehyde crosslink after washing; high values mean tight binding
# Settings in all cases: protein: recombinant; tags: N-terminal GST; dsDNA, one strand shown
# ELK1 = target: T1, ELK1 (Homo sapiens, UniProt P19419 1-428)
# T1 sequence: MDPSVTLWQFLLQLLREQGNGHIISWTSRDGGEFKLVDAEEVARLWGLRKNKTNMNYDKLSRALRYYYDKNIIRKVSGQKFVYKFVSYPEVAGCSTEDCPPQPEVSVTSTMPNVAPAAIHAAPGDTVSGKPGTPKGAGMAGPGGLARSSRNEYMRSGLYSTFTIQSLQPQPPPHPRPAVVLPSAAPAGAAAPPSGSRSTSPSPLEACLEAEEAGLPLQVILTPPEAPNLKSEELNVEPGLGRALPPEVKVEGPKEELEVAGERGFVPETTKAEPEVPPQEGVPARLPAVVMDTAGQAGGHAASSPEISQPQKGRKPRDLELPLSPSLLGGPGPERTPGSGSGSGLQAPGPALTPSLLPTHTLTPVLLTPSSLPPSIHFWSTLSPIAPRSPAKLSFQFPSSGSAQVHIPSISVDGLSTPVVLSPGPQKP
# In short: (§1)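 Binding signal is each hexamer's read frequency for a factor divided by its frequency in the tag-only sample. The factors were GST-fused human transcription factors from yeast, captured on glutathione beads, DNA-barcoded and pooled with that sample. Pools were incubated with 200 nmole of a random double-stranded 16-mer DNA library in Tris/NaCl/DTT/glycerol buffer at room temperature for 30 min, then washed, crosslinked with 0.1% formaldehyde, proximity-ligated with BsaI/T4 ligase (1 h, 37 °C), PCR-amplified and sequenced on an Illumina NextSeq500.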
# ERG = target: T2, ERG (Homo sapiens, UniProt P11308 1-479)
# T2 sequence: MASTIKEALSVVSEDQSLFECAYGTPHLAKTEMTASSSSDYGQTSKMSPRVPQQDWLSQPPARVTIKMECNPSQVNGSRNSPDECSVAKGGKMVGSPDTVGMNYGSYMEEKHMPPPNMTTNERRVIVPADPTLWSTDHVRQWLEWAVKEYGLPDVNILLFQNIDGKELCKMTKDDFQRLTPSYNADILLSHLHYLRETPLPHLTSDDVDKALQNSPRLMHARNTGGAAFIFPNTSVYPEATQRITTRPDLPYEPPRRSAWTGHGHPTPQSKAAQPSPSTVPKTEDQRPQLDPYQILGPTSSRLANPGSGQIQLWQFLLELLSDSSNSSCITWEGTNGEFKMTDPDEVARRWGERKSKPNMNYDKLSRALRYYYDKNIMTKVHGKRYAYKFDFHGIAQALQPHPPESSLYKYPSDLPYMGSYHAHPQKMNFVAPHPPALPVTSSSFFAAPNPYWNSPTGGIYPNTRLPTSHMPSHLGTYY
# In short: as §1
# ELF1 = ELF1 (Homo sapiens, UniProt P32519 1-619)
# In short: as §1
# EHF = target: T3, EHF (Homo sapiens, UniProt Q9NZC4 1-300)
# T3 sequence: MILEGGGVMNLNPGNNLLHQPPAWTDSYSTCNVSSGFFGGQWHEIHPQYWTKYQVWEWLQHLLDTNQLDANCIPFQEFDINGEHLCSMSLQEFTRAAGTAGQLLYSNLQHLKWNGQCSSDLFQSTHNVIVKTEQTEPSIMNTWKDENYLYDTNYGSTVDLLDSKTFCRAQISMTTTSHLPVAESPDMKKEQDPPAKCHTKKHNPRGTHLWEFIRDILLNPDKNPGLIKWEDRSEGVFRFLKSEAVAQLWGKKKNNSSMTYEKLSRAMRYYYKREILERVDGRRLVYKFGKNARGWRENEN
# In short: as §1
# SPIB = SPIB (Homo sapiens, UniProt Q01892 1-262)
# In short: as §1
# FEV = target: T4, FEV (Homo sapiens, UniProt Q99581 1-238)
# T4 sequence: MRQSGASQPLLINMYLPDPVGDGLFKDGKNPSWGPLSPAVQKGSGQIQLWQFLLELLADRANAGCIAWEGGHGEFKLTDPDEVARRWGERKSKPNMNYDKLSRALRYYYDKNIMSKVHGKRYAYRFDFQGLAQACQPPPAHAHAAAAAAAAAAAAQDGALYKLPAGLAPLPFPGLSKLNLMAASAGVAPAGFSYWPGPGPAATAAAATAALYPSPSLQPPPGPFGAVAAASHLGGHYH
# In short: as §1
# ETV5 = ETV5 (Homo sapiens, UniProt P41161 1-510)
# In short: as §1
# ELK4 = target: T5, ELK4 (Homo sapiens, UniProt P28324-2 1-405)
# T5 sequence: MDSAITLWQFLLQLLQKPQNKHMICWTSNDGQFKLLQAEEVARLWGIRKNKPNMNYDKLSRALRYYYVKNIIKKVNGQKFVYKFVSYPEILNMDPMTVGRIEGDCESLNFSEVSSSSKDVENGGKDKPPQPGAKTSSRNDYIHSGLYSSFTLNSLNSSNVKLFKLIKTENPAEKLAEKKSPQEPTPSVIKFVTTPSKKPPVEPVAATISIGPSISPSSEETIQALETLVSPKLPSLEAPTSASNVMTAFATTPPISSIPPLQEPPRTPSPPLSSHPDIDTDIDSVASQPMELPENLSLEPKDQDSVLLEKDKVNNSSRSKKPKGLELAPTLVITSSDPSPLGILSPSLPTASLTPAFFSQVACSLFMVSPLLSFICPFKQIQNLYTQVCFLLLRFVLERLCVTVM
# In short: as §1
# ETV2 = target: T6, ETV2 (Homo sapiens, UniProt O00321 1-342)
# T6 sequence: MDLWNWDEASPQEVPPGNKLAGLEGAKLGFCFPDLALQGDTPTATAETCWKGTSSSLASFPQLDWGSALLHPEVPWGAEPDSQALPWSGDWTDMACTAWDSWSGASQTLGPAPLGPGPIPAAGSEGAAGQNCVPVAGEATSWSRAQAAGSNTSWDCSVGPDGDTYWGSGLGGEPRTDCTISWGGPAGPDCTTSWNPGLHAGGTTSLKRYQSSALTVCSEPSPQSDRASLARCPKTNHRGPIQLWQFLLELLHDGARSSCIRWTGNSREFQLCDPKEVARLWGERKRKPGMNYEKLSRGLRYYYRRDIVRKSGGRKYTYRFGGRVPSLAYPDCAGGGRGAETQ
# In short: as §1
# ETV1 = ETV1 (Homo sapiens, UniProt P50549 1-477)
# In short: as §1
# ERF = target: T7, ERF (Homo sapiens, UniProt P50548 1-548)
# T7 sequence: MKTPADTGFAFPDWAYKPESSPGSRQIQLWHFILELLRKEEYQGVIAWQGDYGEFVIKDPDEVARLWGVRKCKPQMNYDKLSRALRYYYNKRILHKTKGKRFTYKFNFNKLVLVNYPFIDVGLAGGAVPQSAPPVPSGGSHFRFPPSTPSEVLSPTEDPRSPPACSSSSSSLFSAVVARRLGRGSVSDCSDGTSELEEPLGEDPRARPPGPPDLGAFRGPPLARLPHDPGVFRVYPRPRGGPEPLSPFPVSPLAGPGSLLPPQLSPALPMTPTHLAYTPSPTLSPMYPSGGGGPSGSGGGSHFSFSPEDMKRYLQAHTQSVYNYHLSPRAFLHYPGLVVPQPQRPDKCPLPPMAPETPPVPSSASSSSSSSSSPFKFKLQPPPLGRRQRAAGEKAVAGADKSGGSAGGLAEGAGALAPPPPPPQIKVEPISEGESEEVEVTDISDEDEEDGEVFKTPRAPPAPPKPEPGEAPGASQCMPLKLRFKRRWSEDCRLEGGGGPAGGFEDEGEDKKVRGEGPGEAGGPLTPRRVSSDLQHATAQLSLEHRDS
# In short: as §1
# ETV3L = target: T8, ETV3L (Homo sapiens, UniProt Q6ZN32 1-361)
# T8 sequence: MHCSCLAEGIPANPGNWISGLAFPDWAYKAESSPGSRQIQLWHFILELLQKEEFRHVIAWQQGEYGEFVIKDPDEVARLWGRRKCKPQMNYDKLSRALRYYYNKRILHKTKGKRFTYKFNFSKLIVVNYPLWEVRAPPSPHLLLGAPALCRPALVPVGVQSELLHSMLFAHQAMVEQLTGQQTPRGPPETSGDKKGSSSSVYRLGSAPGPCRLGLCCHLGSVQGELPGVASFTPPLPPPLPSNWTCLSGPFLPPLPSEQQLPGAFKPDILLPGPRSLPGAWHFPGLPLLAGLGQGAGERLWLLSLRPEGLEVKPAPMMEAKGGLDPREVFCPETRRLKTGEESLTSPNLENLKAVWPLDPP
# In short: as §1
# ETS2 = target: T9, ETS2 (Homo sapiens, UniProt P15036 1-469)
# T9 sequence: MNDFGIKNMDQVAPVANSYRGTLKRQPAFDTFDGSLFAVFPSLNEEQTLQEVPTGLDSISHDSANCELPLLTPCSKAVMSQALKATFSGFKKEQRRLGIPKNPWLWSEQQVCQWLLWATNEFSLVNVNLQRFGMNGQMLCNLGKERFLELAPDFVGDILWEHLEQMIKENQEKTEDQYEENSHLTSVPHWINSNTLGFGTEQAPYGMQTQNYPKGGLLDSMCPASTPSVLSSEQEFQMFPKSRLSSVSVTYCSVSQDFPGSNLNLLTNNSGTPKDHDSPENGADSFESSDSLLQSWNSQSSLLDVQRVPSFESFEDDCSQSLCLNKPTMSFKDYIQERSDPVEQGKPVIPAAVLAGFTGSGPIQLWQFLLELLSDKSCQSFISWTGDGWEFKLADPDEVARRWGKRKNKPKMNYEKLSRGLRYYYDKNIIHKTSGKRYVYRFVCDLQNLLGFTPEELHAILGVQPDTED
# In short: as §1
# SPDEF = target: T10, SPDEF (Homo sapiens, UniProt O95238 1-335)
# T10 sequence: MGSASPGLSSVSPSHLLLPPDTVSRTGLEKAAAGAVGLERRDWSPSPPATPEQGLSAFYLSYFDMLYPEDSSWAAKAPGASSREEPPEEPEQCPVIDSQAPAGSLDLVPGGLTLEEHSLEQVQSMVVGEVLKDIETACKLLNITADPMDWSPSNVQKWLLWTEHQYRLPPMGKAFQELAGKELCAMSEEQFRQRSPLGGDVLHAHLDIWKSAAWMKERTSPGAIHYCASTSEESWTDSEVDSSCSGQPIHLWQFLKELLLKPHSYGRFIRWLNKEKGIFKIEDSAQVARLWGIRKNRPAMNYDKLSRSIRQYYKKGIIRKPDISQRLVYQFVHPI
# In short: as §1
# ETV3 = target: T11, ETV3 (Homo sapiens, UniProt P41162-2 1-143)
# T11 sequence: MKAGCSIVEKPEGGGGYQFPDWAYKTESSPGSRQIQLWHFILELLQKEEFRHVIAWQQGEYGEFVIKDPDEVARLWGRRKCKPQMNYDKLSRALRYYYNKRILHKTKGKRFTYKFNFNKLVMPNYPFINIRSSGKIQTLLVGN
# In short: as §1
# ETV6 = ETV6 (Homo sapiens, UniProt P41212 1-452)
# In short: as §1
# Chain of ETV1 (P50549 whole entry): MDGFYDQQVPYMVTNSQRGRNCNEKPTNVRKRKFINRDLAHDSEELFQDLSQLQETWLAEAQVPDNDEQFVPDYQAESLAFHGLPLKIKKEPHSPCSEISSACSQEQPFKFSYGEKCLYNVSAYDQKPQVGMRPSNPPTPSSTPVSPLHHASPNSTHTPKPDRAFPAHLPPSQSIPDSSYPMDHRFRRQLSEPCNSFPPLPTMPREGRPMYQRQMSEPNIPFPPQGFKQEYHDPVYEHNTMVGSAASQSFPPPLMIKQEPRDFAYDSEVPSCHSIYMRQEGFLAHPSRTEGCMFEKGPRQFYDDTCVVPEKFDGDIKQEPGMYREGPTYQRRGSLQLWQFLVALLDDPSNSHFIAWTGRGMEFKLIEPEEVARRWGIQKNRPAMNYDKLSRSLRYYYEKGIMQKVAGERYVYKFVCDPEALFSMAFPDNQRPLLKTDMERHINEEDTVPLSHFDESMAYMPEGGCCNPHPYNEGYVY
# Chain of ETV5 (P41161 whole entry): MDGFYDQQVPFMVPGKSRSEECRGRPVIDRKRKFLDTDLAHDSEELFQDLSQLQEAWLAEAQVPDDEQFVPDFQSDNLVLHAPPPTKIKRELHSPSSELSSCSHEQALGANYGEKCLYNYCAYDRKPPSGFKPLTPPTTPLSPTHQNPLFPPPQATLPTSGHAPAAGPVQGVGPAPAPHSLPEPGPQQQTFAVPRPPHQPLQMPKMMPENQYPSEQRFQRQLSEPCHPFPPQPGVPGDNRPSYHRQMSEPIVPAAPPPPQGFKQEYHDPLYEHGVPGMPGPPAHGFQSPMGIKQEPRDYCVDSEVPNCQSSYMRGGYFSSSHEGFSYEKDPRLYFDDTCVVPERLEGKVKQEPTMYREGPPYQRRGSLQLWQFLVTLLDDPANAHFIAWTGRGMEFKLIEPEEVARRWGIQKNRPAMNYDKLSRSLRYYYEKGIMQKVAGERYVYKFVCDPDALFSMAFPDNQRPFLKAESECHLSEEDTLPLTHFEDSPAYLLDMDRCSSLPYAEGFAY
# Chain of SPIB (Q01892 whole entry): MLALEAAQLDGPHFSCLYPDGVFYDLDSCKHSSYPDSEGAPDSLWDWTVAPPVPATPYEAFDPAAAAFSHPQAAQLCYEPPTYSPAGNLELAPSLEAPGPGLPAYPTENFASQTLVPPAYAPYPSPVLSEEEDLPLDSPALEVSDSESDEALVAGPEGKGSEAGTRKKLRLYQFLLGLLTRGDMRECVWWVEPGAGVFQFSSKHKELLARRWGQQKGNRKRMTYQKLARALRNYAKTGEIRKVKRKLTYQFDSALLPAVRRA
# Chain of ETV6 (P41212 whole entry): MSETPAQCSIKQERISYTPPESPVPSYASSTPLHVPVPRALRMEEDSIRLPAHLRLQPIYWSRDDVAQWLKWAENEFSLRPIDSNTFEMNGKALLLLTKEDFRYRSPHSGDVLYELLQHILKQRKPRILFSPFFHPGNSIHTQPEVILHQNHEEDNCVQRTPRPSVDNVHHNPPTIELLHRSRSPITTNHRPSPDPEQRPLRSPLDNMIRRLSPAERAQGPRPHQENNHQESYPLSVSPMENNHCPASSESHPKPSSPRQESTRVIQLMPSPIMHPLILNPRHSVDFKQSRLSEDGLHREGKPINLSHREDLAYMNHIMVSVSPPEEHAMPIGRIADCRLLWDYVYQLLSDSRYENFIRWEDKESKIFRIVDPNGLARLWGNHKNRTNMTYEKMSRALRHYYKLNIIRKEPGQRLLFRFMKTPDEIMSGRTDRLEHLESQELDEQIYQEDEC
# Chain of ELF1 (P32519 whole entry): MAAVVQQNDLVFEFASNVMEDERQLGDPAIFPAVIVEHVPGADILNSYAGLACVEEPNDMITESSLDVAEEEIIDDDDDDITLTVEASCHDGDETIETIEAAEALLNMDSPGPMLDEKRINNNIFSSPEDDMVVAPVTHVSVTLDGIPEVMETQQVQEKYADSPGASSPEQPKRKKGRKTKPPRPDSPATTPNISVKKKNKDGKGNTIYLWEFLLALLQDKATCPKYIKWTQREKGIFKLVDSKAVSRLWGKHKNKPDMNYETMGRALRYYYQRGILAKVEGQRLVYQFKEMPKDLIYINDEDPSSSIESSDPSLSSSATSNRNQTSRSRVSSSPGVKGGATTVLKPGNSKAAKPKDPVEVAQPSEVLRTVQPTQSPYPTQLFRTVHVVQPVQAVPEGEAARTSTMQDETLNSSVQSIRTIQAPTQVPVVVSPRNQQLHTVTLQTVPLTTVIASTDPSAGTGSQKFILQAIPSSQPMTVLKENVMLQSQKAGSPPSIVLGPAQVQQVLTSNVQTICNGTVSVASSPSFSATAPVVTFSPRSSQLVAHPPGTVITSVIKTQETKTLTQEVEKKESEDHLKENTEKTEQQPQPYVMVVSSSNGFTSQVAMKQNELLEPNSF
sequence,measurement,setting,value
CGACTG,binding signal,ELK1,"1.13 fold enrichment (6-mer frequency, TF over GST control)"
same,binding signal,ERG,"1.05 fold enrichment (6-mer frequency, TF over GST control)"
same,binding signal,ELF1,"1.08 fold enrichment (6-mer frequency, TF over GST control)"
same,binding signal,EHF,"1.02 fold enrichment (6-mer frequency, TF over GST control)"
same,binding signal,SPIB,"1.05 fold enrichment (6-mer frequency, TF over GST control)"
same,binding signal,FEV,"1.1 fold enrichment (6-mer frequency, TF over GST control)"
same,binding signal,ETV5,"1.06 fold enrichment (6-mer frequency, TF over GST control)"
same,binding signal,ELK4,"1.22 fold enrichment (6-mer frequency, TF over GST control)"
same,binding signal,ETV2,"1.19 fold enrichment (6-mer frequency, TF over GST control)"
same,binding signal,ETV1,"1.13 fold enrichment (6-mer frequency, TF over GST control)"
same,binding signal,ERF,"1.17 fold enrichment (6-mer frequency, TF over GST control)"
same,binding signal,ETV3L,"1.07 fold enrichment (6-mer frequency, TF over GST control)"
same,binding signal,ETS2,"1.08 fold enrichment (6-mer frequency, TF over GST control)"
same,binding signal,SPDEF,"1.06 fold enrichment (6-mer frequency, TF over GST control)"
same,binding signal,ETV3,"1.05 fold enrichment (6-mer frequency, TF over GST control)"
same,binding signal,ETV6,"1.02 fold enrichment (6-mer frequency, TF over GST control)"
